Data reported in PubChem BioAssay (NCATS).
Results filed as inconclusive are left out. Entries that show only a call come without a potency. The source made the active and inactive calls. Calls follow the shape of the dose curve; as a rule, active = well fitted inhibition curve with a large enough effect; inconclusive = small, poorly fitted or top-dose-only effect; inactive = no such curve, though single readings can be large or run the other way.
Potency is read from the fitted curve at half-maximal effect.

These molecules were tested against Tumor susceptibility gene 101 protein (Homo sapiens) (UniProt Q99816) (assay: qHTS Assay for Iinhibitors of HIV-1 Budding by Blocking the Interaction of PTAP/TSG101: Hit Validation (AID 651600; also: nearly all actives have a fitted effect of over 70% in size)). Conditions: PTAP peptide/TSG101 UEV interaction, biochemical assay; series mostly up to 57.5 µM.
Chain of Tumor susceptibility gene 101 protein (Homo sapiens) (Q99816 whole entry, looked up, the tested form may be a part): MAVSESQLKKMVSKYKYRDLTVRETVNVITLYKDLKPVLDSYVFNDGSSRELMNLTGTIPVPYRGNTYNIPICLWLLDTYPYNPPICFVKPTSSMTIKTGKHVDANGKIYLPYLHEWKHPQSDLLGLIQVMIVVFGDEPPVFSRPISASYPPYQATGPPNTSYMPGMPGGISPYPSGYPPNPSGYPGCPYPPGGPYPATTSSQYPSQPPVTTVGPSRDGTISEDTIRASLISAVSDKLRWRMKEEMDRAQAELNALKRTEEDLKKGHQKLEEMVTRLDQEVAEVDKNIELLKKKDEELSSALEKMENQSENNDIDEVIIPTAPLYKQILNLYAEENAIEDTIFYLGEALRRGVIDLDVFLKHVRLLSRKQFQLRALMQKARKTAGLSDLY
How it was run: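 Displacement of a FITC-labeled PTAP-motif peptide (50 nM) from the Tsg101 binding domain (10 uM) was monitored by fluorescence polarization after a 20 min room-temperature incubation.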
With `CC1CC(C)CN(C(=O)c2ccc3c(c2NCCO)C(=O)c2ccccc2C3=O)C1` (stereo not given) the Potency was “inactive”.
For `COc1cccc2c1C(=O)c1c(O)c3c(c(O)c1C2=O)CC(O)(C(C)=O)CC3OC1CC(O)C(O)C(C)O1` (stereo not given), the Potency was 13 µM (active).
For `COc1ccc(/C=c2\s/c(=C/C(=O)c3ccc(C)cc3)[nH]c2=O)c(OC)c1`, the Potency was “inactive”.
`Cc1ccc(/C=C/C(=O)Nc2ccc(S(=O)(=O)Nc3onc(C)c3C)cc2)cc1` was tested, and the Potency was “inactive”.
For `Nc1ccc2c(c1)C/C(=C/c1ccco1)C2=O`, the Potency was “inactive”.
With `CCCN1CCN(S(=O)(=O)c2cn(C)nc2C)CC1` the Potency was “inactive”.
For `O=C1CCCC2=C1Sc1ccc(Cl)cc1N2`, the Potency was “inactive”.
For `CC(=O)N1c2ccccc2C(=O)C1N1CCCCC1` (stereo not given), the Potency was “inactive”.
In the case of `O=C1c2ccccc2S(=O)(=O)c2cc(N3CCN(C(=O)c4ccccc4)CC3)ccc21`, the Potency is reported as “inactive”.
In the case of `COc1cc2c(cc1OC)-c1cc3ccc4c(c3c[n+]1CC2)OCO4`, the Potency is reported as 13 µM (active).
In the case of `COCCNC(=S)N/N=C/c1c2ccccc2cc2ccccc12`, the Potency is reported as “inactive”.
`Cc1ccc(NC(=S)Nc2ccc3nc(-c4ccccn4)c(-c4ccccn4)nc3c2)cc1C` was tested, and the Potency was “inactive”.
`CCN(C(=O)c1sc2nc3n(c(=O)c2c1C)CCCC3)c1ccccc1F` was tested, and the Potency was “inactive”.
For `C#CCn1cc(C=C2C(=O)c3ccccc3C2=O)c2ccccc21`, the Potency was “inactive”.
In the case of `CCOC(=O)Cn1c(=O)c(-c2cc(Br)ccc2N)nc2ccccc21`, the Potency is reported as “inactive”.
With `O=C(NCc1cccc(F)c1)c1cccc2c1C(=O)c1ccc(N3CCC(Cc4ccccc4)CC3)cc1S2(=O)=O` the Potency was 10.3 µM (active).
For `CS(=O)(=O)Nc1nc2n(n1)C(c1ccccc1)C=C(c1ccc(Br)cc1)N2` (stereo not given), the Potency was 32.6 µM (active).
With `O=[N+]([O-])c1cc(Cl)cc(/C=N/NC(=S)Nc2ccc(S(=O)(=O)N3CCOCC3)cc2)c1O` the Potency was “inactive”.
For `O=C(Nc1nc2c(s1)CN(Cc1ccccc1)CC2)c1cccc(S(=O)(=O)N2CCc3ccccc32)c1`, the Potency was “inactive”.
With `CC1CCCN(Cc2c(O)ccc3c2O/C(=C\c2ccco2)C3=O)C1` (stereo not given) the Potency was 14.6 µM (active).
In the case of `COc1ccc(C(=O)c2sc3nc(C)cc(-c4cccs4)c3c2N)cc1OC`, the Potency is reported as “inactive”.
`Cc1ccc(OC(=O)c2ccc3nc(C)sc3c2)cc1` was tested, and the Potency was “inactive”.
For `COc1cc(/C=c2\sc3nc(=O)c(-c4ccccc4)nn3c2=O)ccc1OCCC(C)C`, the Potency was “inactive”.
`CC1(C)CC(=O)C2=C(C1)OC(N)=C(C#N)[C@@H]2c1ccccc1[N+](=O)[O-]` was tested, and the Potency was “inactive”.
In the case of `O=C(CCN1C(=O)/C(=C/c2ccco2)SC1=S)Nc1ccc(O)cc1C(=O)O`, the Potency is reported as “inactive”.
With `CCCN(CCC)S(=O)(=O)c1ccc(C(=O)OCCN2C(=O)c3cccc4c(N5CCOCC5)ccc(c34)C2=O)cc1` the Potency was 18.3 µM (active).
In the case of `COCCN(CCOC)Cc1c(O)ccc2c1O/C(=C\c1ccco1)C2=O`, the Potency is reported as 13 µM (active).
For `C(=N\NC1=Nc2cccc3cccc1c23)/c1ccccc1`, the Potency was “inactive”.
`O=C(CC1CC2CCC1C2)NCc1cccs1` (stereo not given) was tested, and the Potency was “inactive”.
With `Cc1c(N=C2N=C(NC(=O)c3ccc(F)cc3)c3ccccc32)c(=O)n(-c2ccccc2)n1C` the Potency was “inactive”.
In the case of `Clc1ccc(C2=CC(c3ccco3)n3ncnc3N2)cc1` (stereo not given), the Potency is reported as “inactive”.
`O=c1oc2c3c4c(cc2c2c1CCC2)OCCN4CCC3` was tested, and the Potency was “inactive”.
With `Cc1ccc(NC(=O)/C(C#N)=C(\N)C(Cl)(Cl)Cl)nc1` the Potency was 18.3 µM (active).
In the case of `COc1ccc(C2=CC(c3ccco3)n3ncnc3N2)cc1` (stereo not given), the Potency is reported as “inactive”.
In the case of `Cc1cc[n+](-c2[nH]c(=O)sc2/C=N/N=C(\[O-])c2ccccc2)cc1C`, the Potency is reported as 10.3 µM (active).
`O=C1Nc2ccc(F)cc2C12Nc1ccccc1-c1nnc(SCc3ccccc3F)nc1O2` (stereo not given) was tested, and the Potency was “inactive”.
With `COc1ccc(-c2onc3ccc(Br)cc23)cc1` the Potency was “inactive”.
In the case of `Cc1ccccc1N1C(=O)c2cccc3c(N(C)CCO)ccc(c23)C1=O`, the Potency is reported as 13 µM (active).
In the case of `CCc1cc(C(=O)OC)c(NC(=O)CC2Nc3cc(C)c(C)cc3NC2=O)s1` (stereo not given), the Potency is reported as “inactive”.
With `COc1ccc(-c2cc(C(F)(F)F)c3c(N)c(C(=O)NCCSC)sc3n2)cc1` the Potency was “inactive”.
